Assay results taken from PubChem BioAssay.

assay: probe aNOTCH3 binding on compound microarray – biochemical, small-molecule microarray, 635/667 nm fluorescence, primary screen (AID 1120); details: higher = more signal;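 also: probe is a biotin-tagged antibody raised against NOTCH3 rather than NOTCH3 protein; score merges spot fluorescence near 667 nm with spot signal to noise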

Structure (SMILES)	composite z-score
CC#CC(=O)Oc1ccccc1C=CC(=O)OCC	0.0035
CC(C)CNC(=O)[C@@]1(Cc2ccccc2I)c2ccccc2C(=O)N(C2CCCCC2)[C@H]1c1ccc(CO)cc1	-0.139
O=C(c1ccccc1)N1C(=O)[C@]2(COC(c3ccc(OCCCO)cc3)=N2)Cc2ccccc21	0.201
CC(C)(C)OC(=O)CC[C@]1(C(=O)N2CCOCC2)N=C(c2ccc(OCCCO)cc2)O[C@H]1c1ccccc1N=[N+]=[N-]	0.133
COCCOC(=O)N1C(=O)[C@@]2(c3cc(C#CCC(C(=O)OC)C(=O)OC)ccc31)[C@H](c1ccccc1OCCO)N1[C@H](c3ccccc3)[C@H](c3ccccc3)OC(=O)[C@H]1[C@@H]2C(=O)NC[C@H](O)c1ccccc1	0.164
COCCCNC(=O)[C@]1(CCC(=O)OC(C)(C)C)N=C(c2ccc(OCCCO)cc2)O[C@@H]1c1ccccc1CN=[N+]=[N-]	0.395
CCOC(=O)C1=C[C@@H](C(C)(C)C)N(S(=O)(=O)c2ccc(C)cc2)[C@H]1c1ccc(F)cc1	0.169
COc1cc(NN2C(C(O)c3ccco3)C=CC3C(=O)N(c4ccccc4)C(=O)C32)cc(OC)c1OC (stereo not given)	-0.0328
CCC(CC)C(O)C1C=CC2C(=O)NC(=O)C2N1Nc1ccc(Cl)cc1Cl (stereo not given)	0.237
CCCC[C@H]1OB(O)C[C@H]2C1=C(COC)Cn1c(=O)n(-c3ccccc3)c(=O)n12	-0.0903
C=C(COC)/C(=C/C[C@@H](OC(C)=O)c1ccc(OCCO)cc1)c1cnc2ccccc2c1	0.112
CN(C)C(=O)[C@@]1(CCS(=O)(=O)c2ccccc2)COC(c2ccc(OCCCO)cc2)=N1	0.125
CCCCCCc1nc(-c2ccc(OC)nc2)cc2c1[Si](C(C)C)(C(C)C)O[C@H]2c1ccccc1	-0.0864
O=C(CS)NCCCCCCNC(=O)[C@@H]1C[C@@H]2C(=O)N[C@@H](Cc3ccccc3)C(=O)N2[C@@H]1c1cccc(OCCO)c1	0.169
COC(=O)[C@@]1(Cc2ccc(OC)cc2)[C@H]2c3cc(C(=O)N(C)C)n(Cc4ccc(S(C)(=O)=O)cc4)c3C[C@H]2CN1C(=O)c1ccccc1	0.697
O=C1C[C@@](C(=O)NC2CC2)(c2ccc([N+](=O)[O-])cc2)[C@@H](c2ccc(CO)cc2I)N1C1CCCCC1	0.0596
CN1C=C(C(=O)OCCS(C)(=O)=O)C(C(=O)OCCS(C)(=O)=O)=CC(c2ccc(CO)cc2)=CC1C1CC1 (stereo not given)	-0.0918
O=C1NC(=O)C2C1C=CC(C(O)c1cc(C(F)(F)F)cc(C(F)(F)F)c1)N2Nc1ccccn1 (stereo not given)	-0.0972

Structure (SMILES)	composite z-score
CN(C)CCCCCCNC(=O)[C@@H]1C[C@@H]2C(=O)N[C@@H](Cc3ccccc3)C(=O)N2[C@@H]1c1ccc(O)cc1	0.299
Cc1nc2cc(Br)ccc2c(=O)o1	-0.013
O=C(NC1CC1)[C@@H]1c2ccccc2C(=O)N(Cc2ccccc2Cl)[C@H]1c1ccc(CO)cc1	0.0765
O[C@@H](Cc1ccccc1)[C@H]1C2C=CCCC=C2CN1Cc1cccc(Cl)c1 (stereo not given in full)	0.361
COCCOC(=O)N1C(=O)[C@@]2(c3cc(C#CCNC(N)=O)ccc31)[C@H](C(=O)N1CCN(c3ncccn3)CC1)[C@H]1C(=O)O[C@H](c3ccccc3)[C@H](c3ccccc3)N1[C@@H]2c1ccc(OCCO)cc1	0.185
COCCOC(=O)N1C(=O)[C@@]2(c3cc(C#CCNC(N)=O)ccc31)[C@H](C(=O)Nc1nc3ccccc3s1)[C@H]1C(=O)O[C@H](c3ccccc3)[C@H](c3ccccc3)N1[C@@H]2c1ccc(OCCO)cc1	0.0952
CC(C)C(O)C1C=CC2C(=O)N(c3ccccc3)C(=O)C2N1Nc1ccc([N+](=O)[O-])cc1 (stereo not given)	1.2
CCOC(=O)C[C@H]1[C@H](OC(=O)c2ccccc2-c2ccccc2)[C@@H](NC(=O)CC(C)C)c2cc(OCCCO)ccc2N1C(=O)Cc1ccc(OC)cc1	0.0708
C=C(CCCC)/C(=C/C[C@H](OC(C)=O)c1ccccc1OCCO)c1cc(C(=O)OC)ccc1OC	-0.141
C=CCC(OC(C)=O)[C@@H]1[C@@H](N(Cc2ccc(-c3ccccc3)cc2)C(=O)Cc2ccc(OC)cc2)c2cc(OCCCO)ccc2N1C(=O)Cc1ccc2ccccc2c1 (stereo not given in full)	-0.0841
COc1ccc(CCNC(=O)[C@@]2(Sc3ccc(C)cc3)CC(=O)N(C3Cc4ccccc4C3)[C@@H]2c2ccc(CO)cc2I)cc1	0.0425
COC(=O)[C@@]1(Cc2ccccc2)N=C(c2ccc(OCCCO)cc2)O[C@H]1c1ccccc1	-0.17
COCCOC(=O)N1C(=O)[C@@]2(c3cc(C#CCC(C(=O)OC)C(=O)OC)ccc31)[C@H](c1ccccc1OCCO)N1[C@H](c3ccccc3)[C@H](c3ccccc3)OC(=O)[C@H]1[C@@H]2C(=O)N1CCN(c2ncccn2)CC1	0.225
C=C(CCCC)/C(=C/C[C@@H](OC(=O)c1ccncc1)c1ccc(OCCO)cc1)c1cc(C(=O)OC)ccc1OC	-0.0288
CCCCN1CC=CC23O[C@@H]4C=CCCOC(=O)C4[C@H]2C(=O)N(CCCCCCO)[C@@H]3C1=O (stereo not given in full)	-0.275
CN(C)CCCC[C@@H]1NC(=O)[C@H]2C[C@@H](C(=O)NCCCCCCN)[C@@H](c3ccc(O)cc3)N2C1=O	0.665
COc1ccc(-c2cc3c(c(-c4ccc(Oc5ccccc5)cc4)n2)[Si](C(C)C)(C(C)C)OC3)cn1	-0.0311
